Screening results: PubChem, several laboratories
proKLK7 act: proKLK7 (human) activation, primary screen | P49862 | purified proKLK7, EDANS-DABCYL substrate fluorescence; 100% is mature enzyme control, 0% vehicle | AID 652039 | activation, % at 7 µM | hit rate 0.9% among 370,000;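 active = activation above the mean of all tested compounds plus 3 SD, computed per campaign excluding outliers beyond control limits, cut at about 13% in these data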
Neddylation inh: inhibitors of human cullin neddylation. calls only at 25 µM. hit rate 0.58% among 360,000. TR-FRET cullin neddylation, biochemical; in the data active = inhibition above about 36%
LEDGF integ inh: blocks HIV-1 LEDGF/p75-dependent DNA integration. TR-FRET IN-LEDGF/p75 DNA integration, Eu/Cy5. inhibition, % at 3.7 µM. hit rate 0.64% among 370,000. AID 743269;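 active = inhibition above the screen-wide mean plus 3 SD, cut at about 13% in these data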;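 note: signal is the Cy5 over europium emission ratio at 671 and 618 nm; 0% = plate median of compound wells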
MBD2 DNA inh: MBD2-methylated oligo binding inhibition; TR-FRET, MBD2 binding to methylated oligonucleotide; inhibition, % at 4.4 µM; hit rate 0.31% among 370,000; AID 686964; in the data active = inhibition above about 13%
Rin1-Abl PPI inh: blocks binding of human Rin1 to Abl | TR-FRET Rin1/Abl binding, biochemical | inhibition, % at 7.35 µM | P00519+Q13671 | hit rate 0.4% among 360,000; in the data active = inhibition above about 5%, passing the limit was not always enough
UHRF1 binding: UHRF1 methyl-DNA binding inhibition | Q96T88 | UHRF1 binding to methylated oligo, TR-FRET | inhibition, % at 4.4 µM | hit rate 0.75% among 370,000 | AID 687016; in the data active = inhibition above about 21%;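 note: UHRF1 SRA domain binding a hemimethylated CpG hairpin DNA probe; 0% = median of test compound wells and 100% = reference inhibitor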
IN multimer act: counter-screen for LEDGF/p75 integration inhibitors: HIV-1 integrase multimerization activators | shares compounds with LEDGF integ inh | TR-FRET HIV-1 integrase multimerization, biochemical | activation, % at 7.7 µM | hit rate 17% among 2,000; in the data active = activation above about 8.9%
TRFRET interf: optically interferes with TR-FRET readout in LEDGF counter-screen. shares compounds with LEDGF integ inh. TR-FRET optical interference counterscreen, HIV-1 IN multimerization. inhibition, % at 7.7 µM. 2,000 tested, under 10 active. AID 1053135;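 active = inhibition above the mean over all tested compounds plus 3 SD, which no compound reached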;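 note: 0% = integrase with antibodies and DMSO and 100% = antibodies without integrase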
IN-LEDGF confirm: LEDGF/p75-dependent HIV-1 integration inhibition, confirmation. shares compounds with LEDGF integ inh. TR-FRET LEDGF/p75-dependent HIV-1 integration, biochemical. inhibition, % at 3.7 µM. hit rate 36% among 2,000. AID 1053136; in the data active = inhibition above about 14%
The depositor's hits bear a star; i = inactive; nt = no result shown. Sampled rows, rich in hits. Any-hit rate of the full collection: about 3.1%.

SMILES | proKLK7 act | Neddylation inh | LEDGF integ inh | MBD2 DNA inh | Rin1-Abl PPI inh | UHRF1 binding | IN multimer act | TRFRET interf | IN-LEDGF confirm
Cc1ccc(O)c(-c2[nH]ncc2C(=O)c2ccc(Br)cc2)c1 | 0.1 | i | 13.6* | 7.6 | 1.4 | 2.4 | -0.7 | 3.5 | -5.3
COC(=O)[C@]1(C)N[C@H](CN(C)S(=O)(=O)c2ccc(OC(F)(F)F)cc2)[C@@H]2C(=O)N(Cc3ccccc3)C(=O)[C@@H]21 | 0.6 | i | 14.8* | -3.6 | 1.2 | -1.6 | -0.3 | 1.4 | -3.9
Cc1cc(C(=O)N2CCN(c3ncccc3C#N)CC2)no1 | 0.4 | i | -1.1 | -6.7 | -2.8 | -2.1 | nt | nt | nt
O=C(O)c1cc(Cl)ccc1-c1ccc(/C=C/c2cc(C(F)(F)F)[nH]c(=O)n2)o1 | -3.2 | i | 17.3* | 1.1 | 0.3 | 3.0 | -1.2 | 6.1 | 11.2
O=C(/C=C/c1ccc([N+](=O)[O-])cc1)/C=C/c1ccco1 | 0.2 | i | 22.0* | 10.4 | 5.5 | 17.1 | 0.3 | -1.3 | 47.3*
COc1ccc(NS(=O)(=O)c2cccc(C(=O)NCC3(N4CCOCC4)CCCCC3)c2)cc1 | 0.0 | i | -3.3 | 5.3 | -1.9 | 3.3 | nt | nt | nt
CCOC(=O)c1c(NC(=O)CSc2nnc(CNC(=O)c3ccco3)n2C)sc2c1CCC2 | -0.1 | i | 59.7* | -5.3 | 2.5 | 3.9 | -0.6 | 3.0 | -2.8
Cc1ccc(-c2nnc(Nc3ccc(CC(N)=O)cc3)c3ccccc23)cc1S(N)(=O)=O | -0.5 | i | 0.8 | 0.1 | -3.9 | 3.6 | nt | nt | nt
CCN(CC)C(=O)C1=C(C)N(CCCN2CCCC2=O)C(=O)C(CC(=O)NC2CCCC2)C1 (configuration not stated) | -0.2 | i | -6.4 | -2.8 | 0.4 | 0.2 | nt | nt | nt
CC1=C(C#N)C(c2ccc(O)cc2)C2=C(CC(C)(C)CC2=O)N1 (configuration not stated) | 5.3 | i | -0.3 | -0.1 | -1.4 | -2.5 | nt | nt | nt
C[C@H]1[C@H](N(Cc2ccccc2)Cc2ccccc2)CC[C@@]23CCCN2C(=O)CCC[C@@H]13 | nt | nt | 8.3 | 0.0 | nt | -0.3 | nt | nt | nt
Oc1ccccc1/C=N/c1c(-c2ccco2)nc2ccccn12 | -6.2 | nt | 19.7* | -7.8 | -2.4 | 4.4 | 2.6 | -12.9 | 4.4
Cc1nnc2ccc(N3CCCCC3)nn12 | 0.1 | i | -2.6 | -6.6 | -5.0 | -3.6 | nt | nt | nt
CCCCn1c(NC(=O)c2ccc(Br)o2)c(S(=O)(=O)c2ccccc2)c2nc3ccccc3nc21 | -5.3 | i | 17.0* | 2.8 | 1.5 | 7.7 | 0.5 | -2.4 | 21.1*
COc1ccc(C(C)(NC(C)=O)c2nc(-c3cccc(C(F)(F)F)c3)cs2)cc1 (configuration not stated) | 0.3 | i | 16.5* | -0.4 | -1.1 | -1.3 | -0.7 | 3.5 | -8.8
O=C(Nc1ccc(C(=O)O)cc1)/C(=C\c1ccco1)NC(=O)c1ccccc1Cl | 4.5 | i | 17.2* | -6.2 | 0.4 | 6.6 | 2.2 | -10.8 | 2.0
COc1cccc(C(=O)Nc2nc(-c3ccccc3)c(-c3ccccc3)o2)c1 | -2.7 | i | 13.9* | -1.7 | 3.5 | -1.4 | 0.4 | -2.1 | 18.7*
Oc1ccc(-c2csc(Nc3ncccn3)n2)cc1O | -0.5 | i | 16.5* | 2.2 | 5.1 | 8.9 | 26.5* | -133.6 | 6.4
Cc1coc2c1c(C)cc1oc(=O)c(CC(=O)NCC(=O)NCC(=O)O)c(C)c12 | 10.4 | nt | -0.4 | -6.1 | -4.6 | -3.5 | nt | nt | nt
CCCC(=O)N1CCCC1(C)C(=O)Nc1cc(C)ccc1C (configuration not stated) | 0.9 | i | 85.2* | -0.4 | 1.1 | 2.9 | -0.3 | 1.4 | -13.7
CC1CCCC(NC(=O)CN2CCN(S(=O)(=O)c3ccc(Br)s3)CC2)C1C (configuration not stated) | 0.4 | i | -0.4 | -7.8 | 1.3 | -4.7 | nt | nt | nt
CCc1nc2c(OCC3COc4ccccc4O3)cccn2c1N(C)C(=O)c1cccc(OC)c1 (configuration not stated) | -0.1 | i | 19.5* | 2.8 | -0.5 | -0.8 | 1.2 | -6.0 | 0.1
Clc1ccc2nc(-c3ccccc3)c(Cc3ccccc3)n2c1 | 0.0 | i | 27.2* | -4.6 | -2.4 | 1.1 | -0.7 | 3.5 | -3.1
